# Laboratory results taken from PubChem BioAssay AID1117361 (Southern Research Institute, 2015).
# In all, about 3,600 compounds went through this assay and about 900 (25%) were called active. A selection follows. Measured potencies and affinities stand elsewhere. Unmarked numbers belong to inactive results. No rule for the calls is given here.
# Target: Protein Tat (Human immunodeficiency virus type 1 group M subtype B (isolate HXB2)) (UniProt P04608)
# Test: inhibitors of Tat binding to TAR RNA, dose response, counter-screen for Vif-APOBEC3G degradation inhibitor project, biochemical, fluorescence polarization, FAM-labeled TAR RNA (AID 1117361)
# Settings: outcome: dose series up to 100 µM unless noted; series mostly up to 100 µM; inhibition: at the top concentration
SMILES,inhibition [%],outcome
CCn1c(SC(C)C(=O)NC2CCCc3ccccc32)nnc1-c1cccs1 (stereo not given),3.38,–
c1ccc2c(c1)ccc1nnc(SCc3ccc4c(c3)OCO4)n12,12.2,–
CCC(c1ccc(O)c(O)c1)C(CC)c1ccc(O)c(O)c1 (stereo not given),3.01,–
CSc1ccc(CN(C)CC(=O)NC(=O)NCCC2=CCCCC2)cc1,–,inactive
COc1cc(/C=N/N=C(N)N)ccc1OCc1ccc(Cl)cc1,–,inactive
CSc1cccc(-n2cc(-c3ccc4c(c3)OCO4)[nH]c2=O)c1,3.41,–
CSCC[C@@H](Nc1nc(-c2ccccc2)nc2c1oc1ccccc12)C(=O)O,4.09,–
CN1CCN(C(=O)C2CCN(S(=O)(=O)c3cnc[nH]3)CC2)CC1,8.19,–
COCCCNC(=O)c1cc(OC)c(OC)c(OC)c1,–,inactive
C/C=C/c1ccc(OCC(=O)N2CCc3cc(OC)c(OC)cc3C2)c(OC)c1,1.65,–
Cc1nn(-c2ccccc2)cc1/C=N/O,12.2,–
CCCc1nc(SCC(=O)N2CCCc3ccccc32)c2c(=O)n(C)c(=O)n(C)c2n1,–,inactive
O=C(NC(Cc1ccccc1)c1nc2ccccc2[nH]1)c1cccc([N+](=O)[O-])c1 (stereo not given),–,inactive
CCOC(=O)C1=C(C)N=c2s/c(=C/c3ccco3)c(=O)n2C1c1cccc(OC)c1 (stereo not given),1.65,–
CCOC(=O)C1=C(C)NC(C)=C(C(=O)OCC)C1c1cn(-c2ccccc2)nc1-c1ccco1,25,–
O=C(CN1c2ccccc2Sc2ccccc21)NNC(=S)Nc1ccc(Cl)cc1Cl,1.35,–
CCCn1nc(NC(=O)c2cccs2)c2cc3ccccc3nc21,16.2,–
CC1=C(SCc2ccccc2)C(=O)c2ccccc2C1=O,–,inactive
CCCCNC(=O)c1onc(CSc2ccc(C(C)C)cc2)c1C(=O)O,0.68,–
COc1ccc(CCN(C)C(=O)COC(=O)/C=C/c2ccc(C)o2)cc1OC,8.35,–
Cn1nc(C(F)(F)F)c(C#N)c1N1CCN(c2ccc(F)cc2)CC1,6.08,–
Cn1cc(/C=C/C(=O)N2CCCC(C(=O)c3cccc(C(F)(F)F)c3)C2)cn1 (stereo not given),6.6,–
CCOC(=O)C1Nc2ccc(Br)cc2C2C=CCC12 (stereo not given),5.68,–
CC(C)Cc1nc2oc3c(NCC(C)O)ncnc3c2c2c1CCCC2 (stereo not given),–,inactive
O=C(NC1CCCCC1)C(c1ccc(F)cc1)N(C(=O)Cc1ccsc1)c1ccc(F)cc1 (stereo not given),0.68,–
O=C1C(O)CC2c3ccccc3CC3(CCCC3)N12 (stereo not given),16.2,–
Cc1ccc2c(c1)NC(=O)c1cc([N+](=O)[O-])ccc1O2,6.6,–
CCCCn1c(NCc2ccccc2NS(=O)(=O)c2ccc(C)cc2)nc2ccccc21,4.73,–

SMILES,inhibition [%],outcome
CCOC(=O)C1=C(c2ccccc2)NC(=O)NC1c1cc(Cl)c(O)c(OC)c1 (stereo not given),0.82,–
CCOc1ccc(NC(=O)C(C)SC(N)=O)cc1 (stereo not given),–,inactive
CCOc1cc(/C=C2/C(=O)N(c3ccccc3)N=C2C)ccc1OC(=O)c1ccco1,0.68,–
O=C(NC1CCN(C(=S)NCc2ccco2)CC1)C12CC3CC(CC(C3)C1)C2,–,inactive
Cc1[nH]nc2c1C(c1cn[nH]c1-c1ccc(F)cc1)C(C#N)=C(N)O2 (stereo not given),9.46,–
COc1ccc2c(c1)O[C@@H](c1ccc3c(c1)OCO3)[C@H](OC(=O)Nc1cc(OC)c(OC)c(OC)c1)C2=O,–,inactive
Cn1cc(Br)c(C(=O)NC2CCCCC2)n1,4.73,–
CCOCCCNC(=S)Nc1ccc2nc(N3CCN(CC)CC3)cc(C)c2c1,7.68,–
Cc1nn(Cc2ccc(Cl)cc2Cl)c(C)c1NC(=O)NC12CC3CC(CC(C3)C1)C2,–,inactive
Cc1c(C)c2ccc(O[C@@H]3O[C@H](CO)[C@H](O)[C@H](O)[C@H]3O)c(C)c2oc1=O,6.35,–
Cn1c(SCC(=O)NC(c2ccccc2)c2ccccc2)nnc1-c1cccs1,3.38,–
O=C(Nc1ccccc1F)c1ccc(S(=O)(=O)NCC2CCCO2)cc1 (stereo not given),4.77,–
CCCC(=O)Nc1ccc(Br)cn1,4.05,–
CC12CCC(C(=O)Nc3ccc(Br)cn3)(OC1=O)C2(C)C (stereo not given),–,inactive
O=C(Nc1ccc(F)cc1F)c1noc2c1CCC2,–,inactive
CC(C)(C)C1CCC(OC(=O)C[N+]2(C)CCCCC2)CC1 (stereo not given),–,inactive
COc1ccc(CNC(=O)C2CCCN(S(=O)(=O)c3c(C)nn(C)c3C)C2)cc1 (stereo not given),–,inactive
CCCn1c(Sc2nnnn2-c2ccccc2)n[nH]c1=O,–,inactive
N#Cc1c(-c2ccccc2)nc2n1CCS2,–,inactive
O=C(Nc1nccc(-c2cccs2)n1)c1ccccc1Cl,7.5,–
CCOc1cc(C(=O)Nc2c3c(nn2C(C)(C)C)CS(=O)C3)cc(OCC)c1OCC (stereo not given),2.05,–
O=C(CCCN1C(=O)c2ccccc2C1=O)NCC1CCCO1 (stereo not given),4.77,–
CCOn1c(=O)c(=O)n(OCc2ccccc2)c2ccccc21,–,inactive
Oc1ccc(Cl)cc1-c1cc(-c2ccccc2)n[nH]1,3.38,–
CN1CCN(C(=O)/C(=C/c2ccc(F)cc2)NC(=O)c2ccccc2)CC1,1,–
O=C(c1ccco1)N1CCN(S(=O)(=O)c2ccc(F)cc2)CC1,10.1,–
Cc1ccc(S(=O)(=O)Nc2ccc3c(c2)c2c(n3S(=O)(=O)c3ccc(C)cc3)CCCC2=O)cc1,–,inactive
